The values below come from PubChem BioAssay (NCI).

Compounds without any hit were thinned out: in the full panel of roughly 83,000, 20% have a hit.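 For each line, cells grew in 96-well plates with the test compound present at a single concentration for 48 hours.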 Unmarked numbers belong to inactive results. Active and inactive are the calls of the source. The calls were made as follows: active = growth percent below 10; inactive = the rest.

The assay has as its system NCI-H522 lung. Nature of the assay: NCI-60 one-dose screen, 48 h (100 = growth as untreated, 0 = no growth, -100 = all killed). The conditions noted are these: 10 µM unless noted.
On to `COC(=O)C[C@](O)(CCCC(C)(C)O)C(=O)O[C@H]1C(OC)=C[C@@]23CCCN2CCc2cc4c(cc2[C@@H]13)OCO4`, for which the growth was -68.7% (active).

Consider `COc1cc(/C=C2\C(=N)N=C(SCc3nc4ccccc4[nH]3)NC2=O)ccc1O`, for which the growth is 99.2%.

`N/C(=N\N=C\c1ccc([N+](=O)[O-])cc1)c1c(N)nc(=S)[nH]c1-c1ccc(Cl)cc1Cl`: the growth is 78.5%.

In the case of `CC1(c2cc3cc(Cl)ccc3oc2=O)NC(=O)c2c(/C=C/C(=O)OC3CC4CCC3(C)C4(C)C)cccc2N1` (stereo not drawn), the growth is 36.8%.

Take `O=C(N=Nc1c(O)[nH]c2ccc(Cl)cc12)c1ccc2nc(-c3ccccc3)[nH]c2c1`: the growth was 8.85% (active).

As to `O=C(O)c1cccc(-c2ccc(/C=N/NC(=O)c3[nH]c4ccc(Br)cc4c3-c3ccccc3)o2)c1`, the growth was -12.6% (active).

`CC1(C)CC[C@]2(C(=O)Nc3ccccc3)CC[C@]3(C)C(=CCC4[C@@]5(C)C[C@@H](O)[C@H](O)[C@@](C)(CO)C5CC[C@]43C)C2C1` (stereo partly drawn): the growth is 41.6%.

In the case of `O=c1[nH]c2ccccc2cc1CSc1cccc(Nc2nccc(-c3ccc4ccccc4c3)n2)c1`, the growth is 79%.

Consider `Clc1cccc(N/N=C/c2c[nH]c3ccc(Br)cc23)n1`, for which the growth was -27.8% (active).

For `CSc1ccc(NC(=O)c2ccc3nnn(/C(C#N)=C/c4ccccn4)c3c2)cc1`, the growth is -95.4% (active).

As to `Cc1c(C(=O)NNC(=O)c2ccc(Cl)cc2)nnn1-c1ccc(Cl)cc1`, the growth is 96.9%.

In the case of `CN(C)c1nc(NCCNS(=O)(=O)c2ccc(C(=O)/C=C/c3ccc(F)cc3)cc2)nc(Nc2ccc(F)cc2)n1`, the growth is -96.1% (active).

Take `CNC(=O)c1cc(Oc2ccc3nc(NC(=O)Nc4cccc(OC(F)(F)F)c4)sc3c2)ccn1`: the growth was 26.6%.

Take `CC(C)(C)OC(=O)/C=C/c1cccc2c1C(=O)NC(C)(c1cc3cc(Cl)ccc3oc1=O)N2` (stereo not drawn): the growth was 34.9%.

Take `Cc1ccc(C2CC(c3ccc(S(=O)(=O)NCCNc4nc(Nc5ccc(F)cc5)nc(N(C)C)n4)cc3)=Nc3c(N)nc(N)nc3N2)cc1` (stereo not drawn): the growth is 58.5%.

`CC1=C(C(=O)OC(C)C)C(c2cccc(O)c2)NC(=S)N1` (stereo not drawn): the growth is 91.8%.

Take `C[C@H](Nc1nc(NCCc2ccccc2)nc2ccccc12)c1ccccc1`: the growth is -82.9% (active).

`COc1ccc(-c2c(Nn3cnnn3)no[n+]2[O-])cc1`: the growth was -14.3% (active).

In the case of `Cn1cc(NC(=O)c2cc(NC(=O)c3ccc(C#Cc4ccccc4)cc3)cn2C)cc1C(=O)NCCCN1CCOCC1`, the growth was -52.2% (active).

For `COc1cc(NC(=O)c2cccc(C3CCc4c(cc(OC)c(OC)c4OC)O3)c2)cc(OC)c1OC` (stereo not drawn), the growth is -9.86% (active).

On to `COc1ccc(-c2nnc3ccc(N/N=C/c4ccc(C)cc4)nn23)cc1`, for which the growth was 91%.

For `Cc1ccc(-n2c(-c3cc4ccccc4nc3Cl)noc2=O)cc1`, the growth was 62.7%.

As to `CC(=O)Oc1ccccc1C(=O)[Se]CC(=O)Nc1cccc(C(F)(F)F)c1`, the growth is -30.4% (active).

Take `N#Cc1c(-c2ccccc2Cl)cc(-c2ccc3ccccc3c2)[nH]c1=O`: the growth was 85%.

Consider `CCCCNC(=S)Nc1ccc(OCc2nc3ccccc3[nH]2)cc1`, for which the growth is 36.2%.

On to `COc1ccc(-c2nc3cc(C)ccc3n2CC(=O)N=Nc2c(O)[nH]c3ccccc23)cc1`, for which the growth was 42.1%.

As to `COc1ccc(-c2nc3ccc(C(=O)NN4C(=O)c5ccc([N+](=O)[O-])cc5C4=O)cc3[nH]2)cc1`, the growth is 88.6%.

Take `O=c1oc2ccccc2cc1-c1csc(N=Nc2c(O)[nH]c3ccc(Cl)cc23)n1`: the growth is 98.7%.

As to `CN(C)c1ccnc(CNCCSC2(c3ccccc3)c3ccccc3C=Cc3ccccc32)c1`, the growth is -73.6% (active).

In the case of `COc1cc2c(c(OC)c1OC)C(=O)CC(c1cccc(NC(=O)c3cc(NC(=O)[C@@H](N)CO)ccc3C)c1)O2` (stereo partly drawn), the growth was 93%.

As for `COc1ccc(C(=O)/C=C/c2c(F)cccc2Cl)cc1S(N)(=O)=O`, the growth is -61.1% (active).

`O=C(Nc1cccc(-n2cnc3cc(-c4ccc(O)cc4)ccc32)c1)C1CC1`: the growth is 5.82% (active).

Consider `COc1ccc(C2(SCCNCc3cc(N(C)C)ccn3)c3ccccc3C=Cc3ccccc32)cc1`, for which the growth was -17.2% (active).

On to `N/C(=N\c1nc2ccccc2s1)NC(=O)Nc1ccccc1Br`, for which the growth was -61.3% (active).

`COc1ccc(C2=NN(c3ccccc3)C(c3ccc(OC)c(OCc4ccccc4)c3)C2)cc1OC` (stereo not drawn): the growth was 78.2%.

In the case of `CC1=C(C(=O)c2ccccc2)C(c2ccc(-n3cncn3)cc2)n2c(nc3ccccc32)N1` (stereo not drawn), the growth is 83.2%.

For `CN(C)CCCNC(=O)c1cc(NC(=O)c2cc(NC(=O)c3ccc(C#Cc4ccccc4)cc3)cn2C)cn1C`, the growth is -95.3% (active).

`COc1cccc(/C=C/c2nc3ccccc3c(=O)n2CC(=O)Nc2ccc(Cl)cc2)c1`: the growth was 97.2%.
